Growth data for 13 compounds are collected here from PubChem BioAssay (NCI).

Test in all cases: NCI-60 one-dose screen, 48 h (100 = growth as untreated, 0 = no growth, -100 = all killed)
Holding throughout (conditions): 10 µM unless noted

Assay [1] deals with NCI-H23 lung.
In assay [2] the test system is NCI-H226 lung.
Assay [3] deals with NCI-H322M lung.
The subject of assay [4] is HOP-62 NSCLC.
Assay [5] concerns NCI-H460 lung.
For assay [6], the system named is HOP-92 NSCLC.
Assay [7] concerns NCI-H522 lung.
For assay [8], the system named is A549/ATCC NSCLC.
Assay [9] concerns 786-0 renal.
Assay [10] deals with COLO 205 colon.

Compounds without any hit were thinned out: in the full panel of roughly 83,000, 20% have a hit.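 Single-dose data. Exposure time 48 hours. Values below 10 considered active.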 Unmarked numbers belong to inactive results. Activity calls are given as the source filed them.

`O=C(N=Nc1c(O)[nH]c2ccccc12)Nc1ccc(F)cc1`: the growth in assay [1] is 96.8%; in assay [2] it was 91.7%; in assay [3] it was 93.8%; in assay [4] it was 83.2%; in [5] it was 108%; in assay [6] it was 94%. For the same compound, the growth in assay [7] was 78.5%; in assay [8], 87.5%; in assay [9], 97.3%; in assay [10], 103%.

Turning to `C[C@H](CCCC(=O)NCC#CCN1CCN(C)CC1)[C@H]1CC[C@H]2[C@@H]3CC[C@@H]4CC(=O)CC[C@]4(C)[C@H]3CC[C@]12C`, the growth in assay [1] is 87.7%; in assay [2], 103%; in [3], 97.7%; in assay [4], 96.2%; in assay [5], 96%; in assay [6], 73.7%. In addition, the growth in assay [7] is 102%; in assay [8], 95.7%; in assay [9] it was 97%; in assay [10], 95.1%.

With `CCN1C2CCC1/C(=C\c1ccc(F)cc1)C(=O)/C2=C/c1ccc(F)cc1`, the growth in assay [1] is 29.2%; in [2], 51.6%; in [3], 42.9%; in assay [4] it was 46%; in assay [5], 46.4%; in assay [6] it was 38.1%. In addition, the growth in assay [7] was 36.7%; in assay [8], 52.6%; in [9], 42.5%; in [10], 20.7%.

In the case of `O=C1c2ccccc2C(=O)c2c1cc1c(c2[N+](=O)[O-])OCO1`, the growth was 4.14% (active) in assay [1]; 25.9% in [2]; 46.9% in assay [3]; 3.82% (active) in assay [4]; 3.42% (active) in assay [5]; -3.71% (active) in assay [6]. Further, the growth in assay [7] is -46.6% (active); in assay [8] it was 49%; in assay [9], 2.64% (active); in assay [10], 48%.

Regarding `N=C(N)c1ccc(-c2ccc(-c3ccccc3)s2)cc1`, the growth is 85.5% in assay [1]; 103% in [2]; 49.2% in assay [3]; 74.6% in assay [4]; -16.6% (active) in [5]; 73.2% in assay [6]. Further, the growth in assay [7] is -26.5% (active); in assay [8], 60.1%; in [9], 78.8%; in assay [10], -42.9% (active).

For the compound `COc1ccc(C(=O)Cn2c(C(=O)c3ccc(Cl)cc3)nc3ccccc32)cc1`, the growth in assay [1] is 78.3%; in assay [2], 87.4%; in assay [3], 89.7%; in assay [4], 81.8%; in assay [5] it was 86.9%; in assay [6] it was 59.3%. The growth in assay [7] is 14.8%; in [8] it was 68.1%; in assay [9], 64.6%; in [10], 111%.

For the compound `CCOC(=O)c1c(C)nc2ccccc2c1/C=C/c1ccccc1`, the growth in assay [1] was 51%; in assay [2], 74.3%; in [3] it was 95.5%; in assay [4], 93.8%; in assay [5], 86.9%; in assay [6], 79.7%. The growth in assay [7] was 54.7%; in [8] it was 57.1%; in [9], 88.6%; in [10], 84.1%.

Consider `CN(CCCNC(=O)Cc1ccc2ccc3cccc4ccc1c2c34)CCCNc1cc(-c2ccc3ccccc3c2)nc2ccccc12`, for which the growth is -82.1% (active) in assay [1]; -39.5% (active) in [2]; -83.2% (active) in assay [3]; -85.9% (active) in [4]; -73.9% (active) in assay [5]; -88.8% (active) in assay [6]. Further, the growth in assay [7] was -42.9% (active); in assay [8], 1.17% (active); in assay [9] it was -80.2% (active); in [10], -77.3% (active).

As to `O=C(/C=C/c1ccc(Oc2ccc(Br)cc2)cc1)c1ccc(Br)cc1`, the growth in [1] is 95.3%; in [2], 103%; in assay [3], 95.3%; in assay [4] it was 99.9%; in assay [5] it was 105%; in [6] it was 91.6%. Also, the growth was 91.1% in [7], 94.4% in [8], 101% in assay [9] and 113% in assay [10].

Take `Cc1ccc2c(=O)cc(C(=O)Nc3sc4c(c3C(=O)NCc3cccnc3)CCCC4)oc2c1C`: the growth in [1] is 101%; in assay [2], 107%; in assay [3], 103%; in [4], 104%; in assay [5], 109%; in [6], 97.3%. Moreover, the growth in assay [7] is 100%; in [8], 98.4%; in assay [9], 108%; in assay [10] it was 110%.

As to `CS(=O)(=O)Nc1cc(-c2ccc3ncc(C#N)c(Nc4ccc(F)c(Cl)c4)c3c2)cnc1Cl`, the growth is -11.7% (active) in assay [1]; -0.649% (active) in assay [2]; 5.43% (active) in assay [3]; 1.41% (active) in assay [4]; 6.16% (active) in assay [5]; -1.46% (active) in [6]. Besides, the growth in assay [7] was -18.1% (active); in [8], 5.08% (active); in assay [9], 6.73% (active); in assay [10], -53.5% (active).

`COc1ccc(C2=CN3CC=CC3CC2=O)cc1` (stereo not given): the growth was 97.8% in assay [1]; 98% in [2]; 108% in assay [3]; 91.1% in assay [4]; 106% in assay [5]; 107% in assay [6]. Moreover, the growth in [7] was 85.2%; in assay [8] it was 87.4%; in assay [9], 88.8%; in [10], 102%.

In the case of `Cc1nc2ccccc2c(/C=C/c2ccccc2)c1C(=O)/C=C/c1ccccc1`, the growth is 28.7% in assay [1]; 65.1% in assay [2]; 43.8% in assay [3]; 6.52% (active) in assay [4]; -20.8% (active) in assay [5]; 79.6% in [6]. The growth was 15.9% in assay [7], 23.2% in assay [8], 31.5% in assay [9] and 15.7% in assay [10].
